From PubChem BioAssay (NCATS)
Records with an inconclusive call do not appear. Unless noted, the call rests on the fitted dose curve; in most records, active means well fitted curve in either direction with a large enough effect (not every such curve was filed as active); inconclusive means small, poorly fitted or top-dose-only effect, or another doubt; inactive means flat fitted curve, though single readings scatter.

Columns and labels:
[1] = AP1 Signaling Pathway (AID 357); details: ME-180 AP-1-bla reporter, EGF-induced, beta-lactamase ratio, 5 h; at 17.2 µM (top of the series) unless noted; further: on the % scale 0 is the no-effect control and ±100 the full control effect
Summary of the method: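 ME-180 cells with beta-lactamase reporter under AP-1 response element, stimulated with EC50 EGF; compounds tested in titration series, 5 h at 37 °C. CCF4 substrate added 2.5 h at room temperature; 460/530 nm emission ratio gave %activity and AC50.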

[2] = NFAT Signaling Pathway (AID 444); details: Jurkat NFAT-bla M1, carbachol, beta-lactamase ratio, 5 h; at 17.2 µM (top of the series) unless noted;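 further: carbachol stimulus at about its EC50 of 1 µM final; on the % scale 0 is the no-effect control and ±100 the full control effect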
Summary of the method: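 Jurkat cells carrying an NFAT-driven β-lactamase reporter and co-transfected muscarinic M1 receptor were treated with compound plus carbachol (1 uM final, an EC50 level) for 5 h at 37 °C. CCF4 loading followed for 1 h at RT; 460/530 nm ratio gave %activity.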

[3] = Stat Signaling Pathway (AID 446); details: ME-180 (cervical carcinoma) SIE beta-lactamase reporter, IL-6 stimulated, 5 h; at 17.2 µM (top of the series) unless noted;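 further: ME-180 cervical cancer cells given 40 pM IL-6 alongside compound; SIE-controlled beta-lactamase reporter measured as 460/530 nm FRET emission ratio; on the % scale 0 is the no-effect control and ±100 the full control effect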
Summary of the method: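 IL-6/STAT signaling read in ME-180 cells via an SIE beta-lactamase reporter. Stimulus was 40 pM IL-6 (its AC50) for 5 hrs, so both activation and inhibition register.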

[4] = target: Glucocorticoid receptor (Homo sapiens) (UniProt P04150); assay: GR-GFP Redistribution (AID 450;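 active means compounds whose dose series gives a full or clear partial fitted curve of increased nuclear translocation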; further: potency means the concentration at half of the fitted maximal effect)
Sequence of Glucocorticoid receptor (Homo sapiens) (P04150 whole entry, looked up): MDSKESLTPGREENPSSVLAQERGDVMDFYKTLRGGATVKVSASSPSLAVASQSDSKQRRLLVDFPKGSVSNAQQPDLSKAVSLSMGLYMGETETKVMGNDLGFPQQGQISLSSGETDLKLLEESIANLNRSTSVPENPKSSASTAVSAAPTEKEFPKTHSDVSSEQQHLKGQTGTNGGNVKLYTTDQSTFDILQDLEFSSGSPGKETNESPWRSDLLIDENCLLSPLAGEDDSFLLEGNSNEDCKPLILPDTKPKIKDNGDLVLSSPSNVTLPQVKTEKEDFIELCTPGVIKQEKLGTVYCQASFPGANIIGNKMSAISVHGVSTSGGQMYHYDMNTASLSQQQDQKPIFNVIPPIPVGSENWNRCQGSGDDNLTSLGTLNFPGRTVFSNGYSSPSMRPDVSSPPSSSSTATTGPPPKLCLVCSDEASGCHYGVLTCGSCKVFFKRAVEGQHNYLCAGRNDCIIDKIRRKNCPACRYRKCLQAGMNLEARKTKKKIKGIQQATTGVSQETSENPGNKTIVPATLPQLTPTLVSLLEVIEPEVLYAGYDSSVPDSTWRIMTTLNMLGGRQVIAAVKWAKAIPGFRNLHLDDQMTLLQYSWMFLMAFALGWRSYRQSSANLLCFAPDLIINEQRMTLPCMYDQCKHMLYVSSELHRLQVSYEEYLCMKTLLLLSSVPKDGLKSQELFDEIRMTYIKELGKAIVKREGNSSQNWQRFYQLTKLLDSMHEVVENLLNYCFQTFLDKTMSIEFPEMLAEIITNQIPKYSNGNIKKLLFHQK

N#CCCn1cnc2c(=S)nc[nH]c21
inactive: activity change, negative = inhibition [1] 16.8% | activity change, negative = inhibition [2] 11.2% | activity, negative = inhibition [3] 11.6% | Potency [4] > 20.6 µM

Cc1ccc(C(=O)C2C(c3cccs3)NC(=O)NC2(O)C(F)(F)F)cc1 (stereo not given)
inactive: activity change, negative = inhibition [1] 1.39% | activity change, negative = inhibition [2] 8.36% | activity, negative = inhibition [3] 0.646% | Potency [4] > 20.6 µM

Cc1nnc2n(-c3ccccc3)c(=O)c3c4c(sc3n12)CCCC4
inactive: activity change, negative = inhibition [1] 21.9% | activity change, negative = inhibition [2] -2.17% | activity, negative = inhibition [3] 10.4% | Potency [4] > 20.6 µM

CCCOc1cccc(C2/C(=C(/O)c3ccccc3)C(=O)C(=O)N2CCN(C)C)c1 (stereo not given)
inactive: activity change, negative = inhibition [1] 5.11% | activity change, negative = inhibition [2] 24.1% | activity, negative = inhibition [3] 0.936% | Potency [4] > 20.6 µM

Cc1nc(-c2c(-c3ccc(O)cc3O)noc2C(F)(F)F)cs1
inactive: activity change, negative = inhibition [1] -11.8% | activity change, negative = inhibition [2] -22% | activity, negative = inhibition [3] -18.8% | Potency [4] > 20.6 µM

CN/C(=C/[N+](=O)[O-])NCCSCc1ccc(CN(C)C)o1
inactive: activity change, negative = inhibition [1] -15.4% | activity change, negative = inhibition [2] -27.6% | activity, negative = inhibition [3] -3.38% | Potency [4] > 20.6 µM

Cc1nc(-c2coc3cc(OCC(=O)O)ccc3c2=O)cs1
inactive: activity change, negative = inhibition [1] 7.54% | activity change, negative = inhibition [2] -2.11% | activity, negative = inhibition [3] 3.59% | Potency [4] > 20.6 µM

CCN1CCc2c(C#N)c(NCc3ccccc3)nc(N(CC)CC)c2C1
inactive: activity change, negative = inhibition [1] 2.07% | activity change, negative = inhibition [2] 1.29% | activity, negative = inhibition [3] 12.6% | Potency [4] > 20.6 µM

Cn1c(=O)[nH]c(=O)c2c1nc(Br)n2CCSc1ncccn1
inactive: activity change, negative = inhibition [1] 5.72% | activity change, negative = inhibition [2] -10.8% | activity, negative = inhibition [3] 4.76% | Potency [4] > 20.6 µM

COc1ccc(C(=O)Cn2c(N3CCCCC3)nc3c2c(=O)n(C)c(=O)n3C)cc1OC
inactive: activity change, negative = inhibition [1] 14.7% | activity change, negative = inhibition [2] 21% | activity, negative = inhibition [3] -0.755% | Potency [4] > 20.6 µM

COC(=O)c1sc(NC(=O)C(C)C)c(C(=O)OC)c1C
inactive: activity change, negative = inhibition [1] -5.18% | activity change, negative = inhibition [2] -9.07% | activity, negative = inhibition [3] 1.94% | Potency [4] > 20.6 µM

COc1ccc(NC(=O)c2c(C)cc(=O)oc2C)c(OC)c1
inactive: activity change, negative = inhibition [1] 6.98% | activity change, negative = inhibition [2] 16.2% | activity, negative = inhibition [3] 10.7% | Potency [4] > 20.6 µM

CC(=O)C1=C(O)C(=O)N(Cc2cccnc2)C1c1ccccc1Cl (stereo not given)
inactive: activity change, negative = inhibition [1] 3.06% | activity change, negative = inhibition [2] 3.26% | activity, negative = inhibition [3] 1.82% | Potency [4] > 20.6 µM

Fc1ccc(OCCOCCNCC2CCCO2)cc1 (stereo not given)
inactive: activity change, negative = inhibition [1] 12.2% | activity change, negative = inhibition [2] -14.1% | activity, negative = inhibition [3] 21.6% | Potency [4] > 20.6 µM

CC1(C)Cc2[nH]c(=O)c(C#N)cc2CS1
inactive: activity change, negative = inhibition [1] 19.5% | activity change, negative = inhibition [2] -1.45% | activity, negative = inhibition [3] 10.8% | Potency [4] > 20.6 µM

Cc1ccc(S(=O)(=O)N(CC(O)CN(C)C)c2ccccc2)cc1 (stereo not given)
inactive: activity change, negative = inhibition [1] 6.2% | activity change, negative = inhibition [2] -0.131% | activity, negative = inhibition [3] 7.64% | Potency [4] > 20.6 µM

CCOc1ccc(C2/C(=C(/O)c3ccc(F)cc3)C(=O)C(=O)N2CCCN(C)C)cc1 (stereo not given)
inactive: activity change, negative = inhibition [1] 10.1% | activity change, negative = inhibition [2] 5.42% | activity, negative = inhibition [3] 6.85% | Potency [4] > 20.6 µM

CCn1c(SC(C)C(=O)O)nc2sc3c(c2c1=O)CCC3 (stereo not given)
inactive: activity change, negative = inhibition [1] 2.76% | activity change, negative = inhibition [2] 17.5% | activity, negative = inhibition [3] -5.33% | Potency [4] > 20.6 µM

COc1cccc(C2=CC(c3ccccc3)n3ncnc3N2)c1 (stereo not given)
inactive: activity change, negative = inhibition [1] -21.4% | activity change, negative = inhibition [2] -15.1% | activity, negative = inhibition [3] -5.76% | Potency [4] > 20.6 µM

COc1ccc2[nH]c(C)c(C(=O)CN3CCN(C(=O)c4ccco4)CC3)c2c1
inactive: activity change, negative = inhibition [1] -11.2% | activity change, negative = inhibition [2] -1.42% | activity, negative = inhibition [3] -3.32% | Potency [4] > 20.6 µM

CC1CCN(c2ncnc3c2cnn3Cc2ccc(Cl)cc2)CC1
inactive: activity change, negative = inhibition [1] -26% | activity change, negative = inhibition [2] -2.2% | activity, negative = inhibition [3] -11.4% | Potency [4] > 20.6 µM

Cc1cc(C)cc(-n2c3nc4ccccc4nc3c3c(=O)n(Cc4ccco4)cnc32)c1
inactive: activity change, negative = inhibition [1] 8.24% | activity change, negative = inhibition [2] -18.2% | activity, negative = inhibition [3] -16.9% | Potency [4] > 20.6 µM

O=C(O)c1ccc(COc2c(F)c(F)c(F)c(F)c2F)o1
inactive: activity change, negative = inhibition [1] 4.64% | activity change, negative = inhibition [2] -0.748% | activity, negative = inhibition [3] -10.8% | Potency [4] > 20.6 µM

CSCCC(CO)NC(=O)OCc1ccccc1 (stereo not given)
inactive: activity change, negative = inhibition [1] 0.666% | activity change, negative = inhibition [2] -0.945% | activity, negative = inhibition [3] 2.15% | Potency [4] > 20.6 µM

CCN(CC)CCCN1C(=O)C(=O)/C(=C(/O)c2ccccc2)C1c1cc(OC)ccc1OC (stereo not given)
inactive: activity change, negative = inhibition [1] 3.34% | activity change, negative = inhibition [2] 7.04% | activity, negative = inhibition [3] 3.31% | Potency [4] > 20.6 µM
